In ChEMBL document CHEMBL2218924, “A broad activity screen in support of a chemogenomic map for kinase signalling research and drug discovery” (Biochem J, 2013) one finds residual activity data, which are given here for one molecule.

Experiment [1] addresses T1, Ephrin type-B receptor 1 (Homo sapiens) (UniProt P54762).
T1 sequence (whole entry): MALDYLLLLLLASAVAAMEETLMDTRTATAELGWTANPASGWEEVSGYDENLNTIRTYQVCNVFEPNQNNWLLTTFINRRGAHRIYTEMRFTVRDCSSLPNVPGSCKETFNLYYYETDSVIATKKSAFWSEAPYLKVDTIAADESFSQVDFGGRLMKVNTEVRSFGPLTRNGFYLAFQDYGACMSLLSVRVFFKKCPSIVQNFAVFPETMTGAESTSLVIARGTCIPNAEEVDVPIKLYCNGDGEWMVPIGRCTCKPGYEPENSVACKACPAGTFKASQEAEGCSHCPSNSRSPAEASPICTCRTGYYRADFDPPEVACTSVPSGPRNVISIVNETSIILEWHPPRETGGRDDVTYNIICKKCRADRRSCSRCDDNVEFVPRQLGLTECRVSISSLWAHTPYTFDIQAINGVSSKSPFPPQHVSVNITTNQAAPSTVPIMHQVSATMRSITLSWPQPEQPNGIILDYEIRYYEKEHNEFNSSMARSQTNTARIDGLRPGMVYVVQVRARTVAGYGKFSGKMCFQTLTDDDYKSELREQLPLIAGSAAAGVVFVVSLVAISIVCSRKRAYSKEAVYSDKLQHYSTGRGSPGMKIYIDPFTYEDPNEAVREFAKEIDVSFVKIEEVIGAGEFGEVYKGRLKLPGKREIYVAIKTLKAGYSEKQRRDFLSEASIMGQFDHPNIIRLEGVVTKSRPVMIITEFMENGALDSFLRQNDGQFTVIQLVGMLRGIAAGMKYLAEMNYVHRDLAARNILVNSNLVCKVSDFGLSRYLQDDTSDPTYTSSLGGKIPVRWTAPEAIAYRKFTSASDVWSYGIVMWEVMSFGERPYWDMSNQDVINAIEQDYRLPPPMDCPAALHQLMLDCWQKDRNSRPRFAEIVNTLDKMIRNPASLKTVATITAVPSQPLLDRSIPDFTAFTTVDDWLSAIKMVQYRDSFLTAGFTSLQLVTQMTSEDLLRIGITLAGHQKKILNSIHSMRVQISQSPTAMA
Particulars: at 10 µM; call rule not given here.

Experiment [2] addresses T2, Ephrin type-B receptor 2 (Homo sapiens) (UniProt P29323).
T2 sequence (whole entry): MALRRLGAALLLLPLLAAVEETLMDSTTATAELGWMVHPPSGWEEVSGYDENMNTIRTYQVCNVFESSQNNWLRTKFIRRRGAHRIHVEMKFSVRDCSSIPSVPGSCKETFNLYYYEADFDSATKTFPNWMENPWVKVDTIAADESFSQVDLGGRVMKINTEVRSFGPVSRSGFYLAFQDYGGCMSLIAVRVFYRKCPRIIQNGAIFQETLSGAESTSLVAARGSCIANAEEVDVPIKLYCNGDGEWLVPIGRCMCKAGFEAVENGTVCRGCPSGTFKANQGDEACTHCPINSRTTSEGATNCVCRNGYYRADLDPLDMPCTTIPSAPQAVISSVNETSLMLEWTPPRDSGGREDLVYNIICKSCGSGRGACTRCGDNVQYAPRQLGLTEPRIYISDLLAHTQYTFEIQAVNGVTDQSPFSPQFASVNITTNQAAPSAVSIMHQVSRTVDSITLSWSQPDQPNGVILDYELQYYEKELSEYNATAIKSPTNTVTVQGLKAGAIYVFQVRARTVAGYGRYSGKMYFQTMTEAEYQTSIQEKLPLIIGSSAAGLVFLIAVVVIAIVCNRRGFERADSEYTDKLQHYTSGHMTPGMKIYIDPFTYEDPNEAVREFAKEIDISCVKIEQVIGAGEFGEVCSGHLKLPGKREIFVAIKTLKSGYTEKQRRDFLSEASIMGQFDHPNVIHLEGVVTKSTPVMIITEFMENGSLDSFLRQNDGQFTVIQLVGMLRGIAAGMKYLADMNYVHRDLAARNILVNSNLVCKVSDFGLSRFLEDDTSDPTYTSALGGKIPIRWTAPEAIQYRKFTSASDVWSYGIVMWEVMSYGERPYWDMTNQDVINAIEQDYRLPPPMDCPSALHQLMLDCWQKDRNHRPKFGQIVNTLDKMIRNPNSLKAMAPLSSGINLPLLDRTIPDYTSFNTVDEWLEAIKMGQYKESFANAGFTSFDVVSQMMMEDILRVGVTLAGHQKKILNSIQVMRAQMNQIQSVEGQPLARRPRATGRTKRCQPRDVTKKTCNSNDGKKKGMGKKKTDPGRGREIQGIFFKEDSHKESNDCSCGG
Particulars: at 1 µM.

Experiment [3] has as its target T2, Ephrin type-B receptor 2 (Homo sapiens). The following applies: at 10 µM.
The target of experiment [4] is T3, Ephrin type-B receptor 3 (Homo sapiens) (UniProt P54753).
T3 sequence (whole entry): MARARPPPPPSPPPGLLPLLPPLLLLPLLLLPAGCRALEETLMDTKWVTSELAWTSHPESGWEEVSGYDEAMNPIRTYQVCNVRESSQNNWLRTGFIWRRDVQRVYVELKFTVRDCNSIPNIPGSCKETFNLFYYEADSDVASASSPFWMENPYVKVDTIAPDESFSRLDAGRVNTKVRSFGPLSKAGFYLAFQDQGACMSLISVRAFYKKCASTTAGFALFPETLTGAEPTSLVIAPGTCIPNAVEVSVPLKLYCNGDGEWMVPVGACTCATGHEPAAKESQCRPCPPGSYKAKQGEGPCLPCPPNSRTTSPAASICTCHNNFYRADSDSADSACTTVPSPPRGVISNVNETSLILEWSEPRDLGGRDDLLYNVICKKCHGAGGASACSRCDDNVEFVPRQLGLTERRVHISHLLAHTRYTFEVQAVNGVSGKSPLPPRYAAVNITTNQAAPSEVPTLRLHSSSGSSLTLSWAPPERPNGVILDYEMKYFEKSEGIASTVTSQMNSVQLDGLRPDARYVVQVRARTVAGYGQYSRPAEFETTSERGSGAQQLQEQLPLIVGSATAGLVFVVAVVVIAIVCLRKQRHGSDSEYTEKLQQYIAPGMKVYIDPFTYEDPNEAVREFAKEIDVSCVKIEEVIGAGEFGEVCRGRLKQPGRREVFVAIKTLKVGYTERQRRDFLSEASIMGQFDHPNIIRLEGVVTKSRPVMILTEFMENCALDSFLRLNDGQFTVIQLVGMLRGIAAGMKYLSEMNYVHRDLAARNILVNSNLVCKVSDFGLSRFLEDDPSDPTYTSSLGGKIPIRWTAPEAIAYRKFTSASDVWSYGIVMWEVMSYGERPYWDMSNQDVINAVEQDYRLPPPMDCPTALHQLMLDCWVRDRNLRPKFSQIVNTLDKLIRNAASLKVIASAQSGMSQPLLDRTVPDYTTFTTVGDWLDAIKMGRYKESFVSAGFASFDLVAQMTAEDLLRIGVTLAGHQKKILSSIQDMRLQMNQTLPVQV
The following applies: at 1 µM.

In experiment [5] the target is T3, Ephrin type-B receptor 3 (Homo sapiens). Particulars: at 10 µM.
In experiment [6] the target is T4, Ephrin type-B receptor 4 (Homo sapiens) (UniProt P54760).
T4 sequence (whole entry): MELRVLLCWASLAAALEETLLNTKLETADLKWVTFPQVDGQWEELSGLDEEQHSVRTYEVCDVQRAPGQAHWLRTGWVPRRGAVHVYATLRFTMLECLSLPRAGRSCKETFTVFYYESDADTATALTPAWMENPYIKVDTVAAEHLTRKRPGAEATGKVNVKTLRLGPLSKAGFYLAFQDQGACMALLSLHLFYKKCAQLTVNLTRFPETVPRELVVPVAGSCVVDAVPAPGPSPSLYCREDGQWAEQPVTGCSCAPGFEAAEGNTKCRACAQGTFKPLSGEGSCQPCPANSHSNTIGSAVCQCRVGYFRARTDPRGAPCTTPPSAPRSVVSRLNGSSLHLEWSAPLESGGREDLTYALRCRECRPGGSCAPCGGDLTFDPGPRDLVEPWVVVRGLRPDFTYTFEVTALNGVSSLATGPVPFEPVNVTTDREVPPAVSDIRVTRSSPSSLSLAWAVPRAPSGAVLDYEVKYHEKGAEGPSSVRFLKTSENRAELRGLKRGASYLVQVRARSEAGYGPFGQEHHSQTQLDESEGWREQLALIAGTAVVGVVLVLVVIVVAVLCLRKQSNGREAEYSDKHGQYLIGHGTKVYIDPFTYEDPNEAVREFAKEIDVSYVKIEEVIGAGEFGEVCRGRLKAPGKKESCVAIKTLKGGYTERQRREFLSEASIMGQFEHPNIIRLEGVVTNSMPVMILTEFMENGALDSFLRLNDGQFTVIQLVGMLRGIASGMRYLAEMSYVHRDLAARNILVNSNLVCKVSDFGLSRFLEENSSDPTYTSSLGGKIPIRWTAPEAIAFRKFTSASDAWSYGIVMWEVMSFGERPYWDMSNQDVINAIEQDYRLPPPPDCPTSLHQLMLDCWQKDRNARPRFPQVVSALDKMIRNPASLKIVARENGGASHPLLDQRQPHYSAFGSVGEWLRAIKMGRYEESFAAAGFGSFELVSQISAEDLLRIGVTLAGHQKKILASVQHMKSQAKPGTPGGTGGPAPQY
The following applies: at 1 µM.

Experiment [7] addresses T4, Ephrin type-B receptor 4 (Homo sapiens). Particulars: at 10 µM.
For experiment [8], the target named is Receptor tyrosine-protein kinase erbB-4 (Homo sapiens) (UniProt Q15303). Particulars: at 1 µM.
Chain of Receptor tyrosine-protein kinase erbB-4 (Homo sapiens) (Q15303 whole entry): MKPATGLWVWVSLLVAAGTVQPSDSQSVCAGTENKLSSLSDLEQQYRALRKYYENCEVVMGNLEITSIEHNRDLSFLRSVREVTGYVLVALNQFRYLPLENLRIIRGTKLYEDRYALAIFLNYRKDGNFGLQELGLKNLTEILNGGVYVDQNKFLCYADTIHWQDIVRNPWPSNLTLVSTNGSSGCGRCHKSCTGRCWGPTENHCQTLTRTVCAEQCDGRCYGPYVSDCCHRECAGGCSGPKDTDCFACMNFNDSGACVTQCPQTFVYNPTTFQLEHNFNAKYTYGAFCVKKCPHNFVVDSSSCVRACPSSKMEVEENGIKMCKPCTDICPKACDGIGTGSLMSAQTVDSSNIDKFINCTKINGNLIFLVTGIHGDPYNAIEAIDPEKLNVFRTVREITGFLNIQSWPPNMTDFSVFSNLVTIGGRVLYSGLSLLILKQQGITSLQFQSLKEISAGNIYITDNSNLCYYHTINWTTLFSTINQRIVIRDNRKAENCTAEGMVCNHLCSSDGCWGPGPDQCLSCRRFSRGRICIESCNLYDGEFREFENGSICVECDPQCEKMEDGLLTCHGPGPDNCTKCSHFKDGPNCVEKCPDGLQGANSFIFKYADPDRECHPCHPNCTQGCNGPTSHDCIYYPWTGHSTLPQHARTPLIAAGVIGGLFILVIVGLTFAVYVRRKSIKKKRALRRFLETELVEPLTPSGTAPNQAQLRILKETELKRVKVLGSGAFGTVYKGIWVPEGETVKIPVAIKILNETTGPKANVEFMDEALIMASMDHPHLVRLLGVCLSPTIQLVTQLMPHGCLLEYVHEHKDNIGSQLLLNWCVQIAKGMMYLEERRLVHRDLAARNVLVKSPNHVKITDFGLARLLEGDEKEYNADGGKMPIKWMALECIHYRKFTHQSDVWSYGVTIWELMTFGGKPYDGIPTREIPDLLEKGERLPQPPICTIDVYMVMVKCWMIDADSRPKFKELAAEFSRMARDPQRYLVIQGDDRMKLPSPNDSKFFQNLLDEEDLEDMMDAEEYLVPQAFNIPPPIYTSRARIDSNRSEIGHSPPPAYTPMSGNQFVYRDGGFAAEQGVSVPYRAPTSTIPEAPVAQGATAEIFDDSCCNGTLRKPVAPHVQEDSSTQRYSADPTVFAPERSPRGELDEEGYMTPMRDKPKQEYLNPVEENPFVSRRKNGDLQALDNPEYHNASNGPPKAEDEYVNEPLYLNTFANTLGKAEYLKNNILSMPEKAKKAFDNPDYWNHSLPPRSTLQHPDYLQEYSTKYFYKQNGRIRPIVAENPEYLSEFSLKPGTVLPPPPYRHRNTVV
The target is the same in experiment [9]. Particulars: at 10 µM.
The target of experiment [10] is Focal adhesion kinase 1 (Homo sapiens) (UniProt Q05397). The following applies: at 1 µM.
Chain of Focal adhesion kinase 1 (Homo sapiens) (Q05397 2-1052 limits assumed): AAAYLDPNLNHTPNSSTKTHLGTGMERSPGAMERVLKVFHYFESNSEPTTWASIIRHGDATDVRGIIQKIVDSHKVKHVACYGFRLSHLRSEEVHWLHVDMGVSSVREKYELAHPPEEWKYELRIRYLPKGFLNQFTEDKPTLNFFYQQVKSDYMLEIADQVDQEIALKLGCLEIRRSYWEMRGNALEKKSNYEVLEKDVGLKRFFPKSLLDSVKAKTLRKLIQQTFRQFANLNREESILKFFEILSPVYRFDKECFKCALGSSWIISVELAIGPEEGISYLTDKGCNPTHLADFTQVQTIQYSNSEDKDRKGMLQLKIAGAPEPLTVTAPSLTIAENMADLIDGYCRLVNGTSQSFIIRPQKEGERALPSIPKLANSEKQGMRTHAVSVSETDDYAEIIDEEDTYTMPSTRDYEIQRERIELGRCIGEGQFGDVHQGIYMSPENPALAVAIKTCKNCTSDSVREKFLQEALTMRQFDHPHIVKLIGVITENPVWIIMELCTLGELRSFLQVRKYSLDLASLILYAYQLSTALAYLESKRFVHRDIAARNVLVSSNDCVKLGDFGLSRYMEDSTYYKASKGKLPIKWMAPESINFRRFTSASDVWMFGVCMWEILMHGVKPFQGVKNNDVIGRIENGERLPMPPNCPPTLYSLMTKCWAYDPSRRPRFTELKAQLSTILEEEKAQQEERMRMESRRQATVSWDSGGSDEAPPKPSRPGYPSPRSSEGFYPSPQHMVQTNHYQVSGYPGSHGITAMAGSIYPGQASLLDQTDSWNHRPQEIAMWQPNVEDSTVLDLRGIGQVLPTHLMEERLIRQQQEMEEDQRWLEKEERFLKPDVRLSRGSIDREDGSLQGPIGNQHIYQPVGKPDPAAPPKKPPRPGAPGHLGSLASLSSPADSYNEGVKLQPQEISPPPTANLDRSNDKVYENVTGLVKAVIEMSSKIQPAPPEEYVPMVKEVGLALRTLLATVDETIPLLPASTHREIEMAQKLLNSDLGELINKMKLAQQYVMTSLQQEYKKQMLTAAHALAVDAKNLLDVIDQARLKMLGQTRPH

With `Cc1ccc(S(=O)(=O)/C=C/C#N)cc1`, the residual activity in experiment [1] is 92%; in experiment [2], 122%; in experiment [3] it was 126%; in experiment [4], 118% (inactive); in [5], 111%; in experiment [6], 97%. For the same molecule, the residual activity in experiment [7] was 90%; in experiment [8], 95%; in experiment [9], 90%; in experiment [10] it was 105%.
